Data: PubChem BioAssay AID1159580 (chemical genetic matrix, 2015)
The campaign covered roughly 5,500 compounds. About 2,000 (36%) were called active. About 18% were inconclusive and are not listed. This is one part of the list. Unmarked numbers belong to inactive results. No stated cut-off is given here; in the data, active means normalized growth mostly below about 0.91 (no sharp cut-off); inconclusive means no clear call, values can overlap the other calls; inactive means mostly above about 0.92.

Assay: chemical genetic growth profiling, strain panel (AID 1159580);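 further: tested at 20 µM; growth read once vehicle control cultures reached saturation at 30 °C; 1 = growth at the plate median or of vehicle wells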
Conditions: S. cerevisiae deletion strains, growth OD

With Nc1ncnc2c1nc(Br)n2C1OC2COP(=O)(O)O[C@@H]2C1O (some centres not stated) as the compound, how does the normalized growth (locus YAL040C, strain CLN3, stronger effect = lower value) read?
The normalized growth was 0.986.

What about the normalized growth (locus YDR150W, strain NUM1, stronger effect = lower value) of the same compound?
The normalized growth was 0.999.

What about the normalized growth (locus YER002W, strain NOP16, stronger effect = lower value) of the same compound?
Its normalized growth is 0.996.

What about the normalized growth (locus YGR078C, strain PAC10, stronger effect = lower value) of the same compound?
Its normalized growth is 1.01.

And the normalized growth (locus YJR075W, strain HOC1, stronger effect = lower value)?
The normalized growth was 1.

And the normalized growth (locus YMR263W, strain SAP30, stronger effect = lower value)?
The normalized growth was 0.999.

And the normalized growth (locus YNL175C, strain NOP13, stronger effect = lower value)?
Its normalized growth is 0.986.

What about the normalized growth (locus YNL197C, strain WHI3, stronger effect = lower value) of the same compound?
The normalized growth was 1.02.

What about the normalized growth (locus YNL224C, strain SQS1, stronger effect = lower value) of the same compound?
Its normalized growth is 0.999.

And the normalized growth (locus YOR083W, strain WHI5 (second series), stronger effect = lower value)?
The normalized growth was 1.02.

And the normalized growth (locus YPL055C, strain LGE1, stronger effect = lower value)?
The normalized growth was 1.01.

What does the source list for Clc1ccc(N/N=C\c2sccc2Oc2ccccc2)cc1?
normalized growth (locus YAR019C, strain CDC15, stronger effect = lower value): 0.971; normalized growth (locus YBL105C, strain PKC1, stronger effect = lower value): 0.979; normalized growth (locus YBR135W, strain CKS1, stronger effect = lower value): 0.966; normalized growth (locus YBR136W, strain MEC1, stronger effect = lower value): 0.963; normalized growth (locus YBR160W, strain CDC28, stronger effect = lower value): 0.965; normalized growth (locus YDL017W, strain CDC7, stronger effect = lower value): 0.974; normalized growth (locus YDL028C, strain MPS1, stronger effect = lower value): 0.968; normalized growth (locus YDL101C, strain DUN1, stronger effect = lower value): 0.951; normalized growth (locus YDL108W, strain KIN28, stronger effect = lower value): 0.969; normalized growth (locus YDL132W, strain cdc53, stronger effect = lower value): 0.964; normalized growth (locus YDL214C, strain PRR2, stronger effect = lower value): 0.335 (active); normalized growth (locus YDR052C, strain DBF4, stronger effect = lower value): 0.95; normalized growth (locus YDR054C, strain cdc34, stronger effect = lower value): 0.963; normalized growth (locus YDR226W, strain ADK1, stronger effect = lower value): 0.96; normalized growth (locus YDR477W, strain SNF1, stronger effect = lower value): 0.275 (active); normalized growth (locus YER123W, strain YCK3, stronger effect = lower value): 0.184 (active); normalized growth (locus YER133W, strain GLC7, stronger effect = lower value): 0.345 (active); normalized growth (locus YFL009W, strain cdc4, stronger effect = lower value): 0.968; normalized growth (locus YFL029C, strain CAK1, stronger effect = lower value): 0.959; normalized growth (locus YFR003C, strain YPI1, stronger effect = lower value): 0.975; normalized growth (locus YFR019W, strain FAB1, stronger effect = lower value): 0.313 (active); normalized growth (locus YFR028C, strain CDC14, stronger effect = lower value): 0.965; normalized growth (locus YGR040W, strain KSS1, stronger effect = lower value): 0.268 (active); normalized growth (locus YGR052W, strain FMP48, stronger effect = lower value): 0.21 (active); normalized growth (locus YGR092W, strain DBF2, stronger effect = lower value): 0.115 (active); normalized growth (locus YHR030C, strain SLT2, stronger effect = lower value): 0.125 (active); normalized growth (locus YHR079C, strain IRE1, stronger effect = lower value): 0.474 (active); normalized growth (locus YHR082C, strain KSP1, stronger effect = lower value): 0.361 (active); normalized growth (locus YHR205W, strain SCH9, stronger effect = lower value): 0.43 (active); normalized growth (locus YIL147C, strain SLN1, stronger effect = lower value): 0.969; normalized growth (locus YJL095W, strain BCK1, stronger effect = lower value): 0.125 (active); normalized growth (locus YJL128C, strain PBS2, stronger effect = lower value): 0.864; normalized growth (locus YJL157C, strain FAR1, stronger effect = lower value): 0.316 (active); normalized growth (locus YJR016C, strain ILV3, stronger effect = lower value): 0.947; normalized growth (locus YJR066W, strain TOR1 (second series), stronger effect = lower value): 0.423 (active); normalized growth (locus YJR066W, strain TOR1, stronger effect = lower value): 0.241 (active); normalized growth (locus YKL048C, strain ELM1, stronger effect = lower value): 0.468 (active); normalized growth (locus YKL067W, strain YNK1, stronger effect = lower value): 0.303 (active); normalized growth (locus YKL101W, strain HSL1, stronger effect = lower value): 0.353 (active); normalized growth (locus YKL193C, strain SDS22, stronger effect = lower value): 0.968; normalized growth (locus YKL203C, strain TOR2, stronger effect = lower value): 0.34 (active); normalized growth (locus YLR113W, strain HOG1, stronger effect = lower value): 0.275 (active); normalized growth (locus YLR133W, strain CKI1, stronger effect = lower value): 0.28 (active); normalized growth (locus YLR403W, strain SFP1, stronger effect = lower value): 0.242 (active); normalized growth (locus YML070W, strain DAK1, stronger effect = lower value): 0.293 (active); normalized growth (locus YMR001C, strain CDC5, stronger effect = lower value): 0.972; normalized growth (locus YMR205C, strain PFK2 (second series), stronger effect = lower value): 0.47 (active); normalized growth (locus YMR277W, strain FCP1, stronger effect = lower value): 0.977; normalized growth (locus YNL006W, strain LST8, stronger effect = lower value): 0.968; normalized growth (locus YNL020C, strain ARK1, stronger effect = lower value): 0.382 (active); normalized growth (locus YNL161W, strain CBK1, stronger effect = lower value): 0.974; normalized growth (locus YNL183C, strain NPR1, stronger effect = lower value): 0.393 (active); normalized growth (locus YNL207W, strain RIO2, stronger effect = lower value): 0.969; normalized growth (locus YNL222W, strain SSU72, stronger effect = lower value): 0.966; normalized growth (locus YNL307C, strain MCK1 (second series), stronger effect = lower value): 0.147 (active); normalized growth (locus YOL078W, strain AVO1, stronger effect = lower value): 0.97; normalized growth (locus YOL136C, strain PFK27, stronger effect = lower value): 0.312 (active); normalized growth (locus YOR061W, strain CKA2, stronger effect = lower value): 0.19 (active); normalized growth (locus YOR119C, strain RIO1, stronger effect = lower value): 0.299 (active); normalized growth (locus YOR231W, strain MKK1, stronger effect = lower value): 0.477 (active); normalized growth (locus YOR329C, strain SCD5, stronger effect = lower value): 0.978; normalized growth (locus YPL031C, strain PHO85, stronger effect = lower value): 0.295 (active); normalized growth (locus YPL153C, strain RAD53, stronger effect = lower value): 0.279 (active); normalized growth (locus YPL204W, strain HRR25, stronger effect = lower value): 0.338 (active); normalized growth (locus YPL209C, strain IPL1, stronger effect = lower value): 0.977; normalized growth (locus YPL256C, strain CLN2, stronger effect = lower value): 0.275 (active); normalized growth (locus YPR025C, strain CCL1, stronger effect = lower value): 0.963; normalized growth (locus YPR106W, strain ISR1, stronger effect = lower value): 0.967; normalized growth (locus YPR111W, strain DBF20, stronger effect = lower value): 0.963; normalized growth (strain NNK1, stronger effect = lower value): 0.979; normalized growth (strain TSCII, stronger effect = lower value): 0.966
